CD11b adhes enh: enhancers of CD11b/CD18 adhesion to fibrinogen, primary screen, K562 cells, luminescence | Integrin beta-2 (Homo sapiens) + Integrin alpha-M (Homo sapiens), P05107+P11215 | ATPlite luminescence | activation, % at 10 µM | 93,000 compounds, 0.07% hits;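 active means 10 µM primary screen giving 50% or more activity, confirmed by 40% or more on retest at that dose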
CD11b adhes inh: inhibitors of CD11b/CD18 adhesion to fibrinogen, primary screen, K562 cells, luminescence | Integrin beta-2 (Homo sapiens) + Integrin alpha-M (Homo sapiens), P05107+P11215 | ATPlite luminescence; Mn2+ added to activate the integrin | inhibition, % at 10 µM | 93,000 compounds, 0.54% hits | AID 1497, 2009;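 active means primary inhibition of 50% or more at 10 µM, then 40% or more on retest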
CYP2C19 inh: blockers of cytochrome P450 2C19 activity – biochemical, luminescence, ADME assay, primary screen | P33261 | CYP2C19 Supersomes, luciferin-H EGE luminescence, 30 min | inhibition, % at 5 µM | 96,000 compounds, 21% hits | AID 778, 2007;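 active means CYP2C19 inhibition above a set limit at 5 µM in the primary screen, cut at about 50% in these data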;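 further: plate controls were negative control wells for no effect and 2.5 mM tranylcypromine positive control for full effect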
CYP2C9 act: human CYP2C9 activators, primary screen, biochemical, luminescence | Cytochrome P450 2C9 (Homo sapiens), P11712 | recombinant CYP2C9, luciferin-H conversion; hits give high values; factor 1 = untreated enzyme, 0 = blocked | activation factor at 5 µM | 96,000 compounds, 1.4% hits | AID 1024, 2008;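 active means activation factor of 2 or more for CYP2C9 at a 5 µM dose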;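 further: 0 = sulfaphenazole-blocked wells and 1 = vehicle-only wells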
Target sequence (P11712 whole entry, looked up): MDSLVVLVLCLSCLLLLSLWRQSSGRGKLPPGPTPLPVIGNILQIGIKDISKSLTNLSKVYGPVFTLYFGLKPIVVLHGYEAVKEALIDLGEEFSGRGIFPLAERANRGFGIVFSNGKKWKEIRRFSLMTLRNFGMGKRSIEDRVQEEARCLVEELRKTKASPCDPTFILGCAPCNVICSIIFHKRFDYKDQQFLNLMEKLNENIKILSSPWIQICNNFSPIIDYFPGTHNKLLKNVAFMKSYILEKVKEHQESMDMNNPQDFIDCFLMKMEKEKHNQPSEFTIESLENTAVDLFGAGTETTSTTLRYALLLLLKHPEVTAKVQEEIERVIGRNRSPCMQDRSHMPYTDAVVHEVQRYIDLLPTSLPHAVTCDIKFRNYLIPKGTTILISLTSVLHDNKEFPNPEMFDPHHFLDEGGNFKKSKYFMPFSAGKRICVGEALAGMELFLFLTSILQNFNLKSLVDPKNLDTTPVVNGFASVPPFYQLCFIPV
CYP2C19 act: human CYP2C19 activators, primary screen, biochemical, luminescence. Cytochrome P450 2C19 (Homo sapiens), P33261. recombinant CYP2C19, luciferin-H EGE luminescence; hits give high values; 0 = fully inhibited enzyme, 1 = untreated enzyme. activation factor at 5 µM. 96,000 tested, under 10 active. AID 1025, 2008;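 active means activation factor of at least 2 at 5 µM in the primary screen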;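 further: 0 = wells with 2.5 mM tranylcypromine and 1 = vehicle-only wells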
CYP2C9 inhib: blockers of cytochrome P450 2C9 activity – biochemical, luminescence, ADME assay, primary screen; P11712; CYP2C9 Supersomes, luciferin-H conversion; inhibition, % at 5 µM; 96,000 compounds, 20% hits; AID 777, 2007;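 active means blocking of liver enzyme CYP2C9 beyond about 50% at 5 µM, limit read from the data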
* = called active by the depositor; . = no result shown. A selection: hits, their analogues and other compounds. The true share with any hit is near 28%.

SMILES	CD11b adhes enh	CD11b adhes inh	CYP2C19 inh	CYP2C9 act	CYP2C19 act	CYP2C9 inhib
O=C(O)C1CC(=O)N(c2ccc(Br)cc2)C1 (configuration not stated)	-2.1	.	-15.3	1.2	1.2	-20.0
COc1cccc(C(=O)CSc2nnc(CNS(C)(=O)=O)n2-c2ccc(C)cc2)c1	0.0	-20.3	32.7	0.6	0.7	38.6
COc1cc(Nc2ccccc2Cl)c([N+](=O)[O-])nc1[N+](=O)[O-]	-1.0	-10.9	80.9*	0.9	0.2	8.1
CC1=CCC(C(=O)O)(C(=O)N/N=C/c2cccs2)C(c2ccc(Cl)cc2)C1 (configuration not stated)	-4.8	-1.9	1.3	0.6	1	44.4
COc1ccc(C(=O)NC2CC(C)(C)Cc3occc32)cc1 (configuration not stated)	-0.3	-1.2	.	.	.	.
C=CCSC1=C(C#N)C(c2ccccc2)CC(=O)N1 (configuration not stated)	4.4	-3.7	80.1*	0.3	0.2	65.4*
Cc1ccc2c(c1)nnn2C1CCN(S(=O)(=O)c2ccc(C(=O)N3C(C)CCCC3C)cc2)CC1 (configuration not stated)	-4.4	-1.0	76.9*	0.5	0.2	49.6
Cc1cc(Br)ccc1NC(=O)CNC(=O)CN(C)Cc1nc2ccccc2c(=O)[nH]1	-0.4	4.0	67.7*	0.4	0.3	63.1*
O=c1c(F)cn(C2CCCO2)c(=O)n1Cc1ccccc1F (configuration not stated)	5.7	-3.0	84.2*	0.6	0.2	38.3
CCn1cnc2cc(NCc3nc4ccccc4n3C)ccc21	-1.3	-14.8	92.6*	0.6	0.1	40.7
C#CCNc1nc(C)nc2c1nnn2Cc1ccccc1F	-3.0	5.5	52.2*	1	0.5	4.5
CC1CCCCN1C(=O)Cc1ccc(F)cc1 (configuration not stated)	-4.8	11.0	75.0*	0.8	0.3	21.7
C/C=C(\C)CN1CCN(c2cc(C)ccc2C)CC1	-3.3	-3.2	82.2*	0.5	0.2	54.9*
COc1ccc(OC)c(NC(=O)CSc2nnc(N)s2)c1	-5.7	12.3	50.3*	0.7	0.5	32.0
CC12CC(NC(=O)N1c1cccc(C(=O)N3CCN(c4ccccc4F)CC3)c1)c1ccccc1O2 (configuration not stated)	1.5	2.9	43.9	0.2	0.6	79.2*
Cc1ccc2nsnc2c1S(=O)(=O)N1CCOCC1	-2.1	36.7	15.4	1	0.8	-0.5
Nc1nnc(SCC(=O)N2CCN(Cc3ccccc3)CC2)s1	-2.3	-44.3	68.4*	0.5	0.3	52.9*
CCOC(=O)CCSc1nc(C)c2ccccc2n1	-4.8	-17.3	20.5	1.4	0.8	-41.2
C(=N\Nc1nc(-c2ccccc2)cs1)/c1cccnc1	3.8	1.7	92.9*	0.1	0.1	88.7*
Cc1ccc(S(=O)(=O)N[C@H](C(=O)N2CCC(C(=O)NCC(=O)O)CC2)C(C)C)cc1	10.7	-5.0	9.2	0.8	0.9	22.7
Cc1noc(C)c1COC(=O)CCOc1ccccc1	-1.8	-2.3	48.5	1.1	0.5	-6.8
CCc1nnc(NC(=O)CSc2nnc(-c3ccco3)n2C)s1	-3.6	-3.8	8.8	0.9	0.9	12.2
Cc1nn(S(=O)(=O)c2cccs2)c(C)c1Sc1ccc([N+](=O)[O-])cc1	-5.4	72.8	24.3	0.7	0.8	27.8
CCn1c(=O)n(CC(=O)NCc2ccccc2OC)c(=O)c2ccccc21	5.3	-41.8	53.8*	1.4	0.5	-44.5
CCOC(=O)C(C#N)C(Cc1ccccc1)c1ccco1 (configuration not stated)	7.9	-17.1	91.8*	0.3	0.1	69.8*
O=C(CCn1c(=O)c2sccc2n(CC(=O)NCc2ccco2)c1=O)NCc1ccccc1	2.7	-17.9	20.7	0.4	0.8	60.9*

Bioassay records deposited in PubChem by Sanford-Burnham Center for Chemical Genomics.
